We go through 14 molecules from PubChem BioAssay AID651642 (Sanford-Burnham Center for Chemical Genomics, 2012).

Activity calls are given as the source filed them.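 How the source made its calls: active means average half-effect concentration of 10 µM or less in every one of the four cell panels; inactive means the rest.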

The test relates to H9c2. As to the kind of experiment: cardiomyocyte survival under oxidative or metabolic stress – cell-based, panel, H9c2 and HL-1, H2O2, 2-deoxyglucose, ATP luminescence, SAR follow-up (AID 651642). The conditions noted are these: H9c2/HL-1 cardiomyocyte 2-deoxyglucose damage, mean of runs, with 2-deoxyglucose.
On to `CCOC(=O)c1cccc(NC(=O)c2cc(-c3cc(OC)c(OC)c(OC)c3)nc3ccc(F)cc23)c1`, for which the result was inactive.
For the molecule `COc1cc(-c2cc(C(=O)Nc3cccc(C(=O)O)c3)c3ccccc3n2)cc(OC)c1OC`, the outcome was inactive.
To `CCOC(=O)c1cccc(NC(=O)c2cc(-c3cc(OC)c(OC)c(OC)c3)nc3c(Cl)cccc23)c1` belongs “inactive”; to `COc1ccc2c(c1OC)C(=O)N1c3ccccc3C(=O)N(Cc3cccc(F)c3)C21` (centres undefined), “inactive”.
To `COc1cc(-c2cc(C(=O)NCC(=O)Nc3cccc(C(C)=O)c3)c3cc(F)ccc3n2)cc(OC)c1OC` belongs “active”; to `CCOC(=O)c1cccc(NC(=O)c2cc(-c3cc(OC)c(OC)c(OC)c3)nc3ccc(Cl)cc23)c1`, “inactive”.
To `CCOC(=O)c1ccc(NC(=O)c2cc(-c3cc(OC)c(OC)c(OC)c3)nc3ccccc23)cc1` belongs “inactive”; to `COc1ccc2c(c1OC)C(=O)N1c3ccccc3C(=O)N(Cc3ccccc3Br)C21` (centres undefined), “inactive”.
As to `COc1ccc2c(c1OC)C(=O)N1c3ccccc3C(=O)N(Cc3ccccc3C)C21` (centres undefined), the call was inactive.
To `CCOC(=O)c1cccc(NC(=O)c2cc(-c3cc(OC)c(OC)c(OC)c3)nc3cc(Cl)ccc23)c1` belongs “inactive”.
For `CCOC(=O)c1cccc(NC(=O)c2cc(-c3cc(OC)c(OC)c(OC)c3)nc3ccc(C)cc23)c1` the value was “inactive”.
For `COc1cccc(CNC(=O)CNC(=O)c2cc(-c3cc(OC)c(OC)c(OC)c3)nc3ccccc23)c1` the value was “inactive”; for `COc1cc(-c2cc(C(=O)NCC(=O)Nc3cccc(C(C)=O)c3)c3cc(Br)ccc3n2)cc(OC)c1OC`, “active”; for `COc1cc(-c2cc(C(=O)NCC(=O)Nc3cccc(C(C)=O)c3)c3cccc(Cl)c3n2)cc(OC)c1OC`, “inactive”.
